Laboratory results from paper PMC5540273 (PLoS ONE, 2017).

How the values were obtained:
Conditions in all cases: concentration: 1 μM, replicates: in singlicate; n = 1
[1] = system: CAMK2G
[2] = system: CAMK4
[3] = system: CAMKK1
[4] = system: CAMKK2
[5] = system: CASK
[6] = system: T1, CDC2L1
T1 construct: gene CDK11B

[7] = system: CDC2L2
[8] = system: T2, CDC2L5
T2 construct: gene CDK13

[9] = system: T3, CDK11
T3 construct: gene CDK19

[10] = system: CDK2
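Further: KINOMEscan kinase panel screen.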

COc1cccc(C2=C(Nc3cccc(C(=O)O)c3)C(=O)NC2=O)c1 [SB-390770]
%Inh [1]: 14%
%Inh [2]: 0%
%Inh [3]: 1%
%Inh [4]: 14%
%Inh [5]: 13%
%Inh [6]: 0%
%Inh [7]: 0%
%Inh [8]: 0%
%Inh [9]: 0%
%Inh [10]: 15%

OCCCNc1nccc(-c2c(-c3cccc(C(F)(F)F)c3)nn3cc(C(F)(F)F)ccc23)n1 [GW630813]
%Inh [1]: 17%
%Inh [2]: 0%
%Inh [3]: 5%
%Inh [4]: 12%
%Inh [5]: 2%
%Inh [6]: 0%
%Inh [7]: 9%
%Inh [8]: 0%
%Inh [9]: 2%
%Inh [10]: 25%

FC(F)(F)c1ccc(-c2ncn(CCCN3CCOCC3)c2-c2ccncc2)cc1 [SB-217780]
%Inh [1]: 21%
%Inh [2]: 14%
%Inh [3]: 11%
%Inh [4]: 18%
%Inh [5]: 0%
%Inh [6]: 0%
%Inh [7]: 14%
%Inh [8]: 15%
%Inh [9]: 0%
%Inh [10]: 0%

COc1cc2nccc(Nc3ccc(OCc4ccc(NC(C)=O)cc4)cc3)c2cc1OC.Cl [GW440135]
%Inh [1]: 9%
%Inh [2]: 0%
%Inh [3]: 11%
%Inh [4]: 1%
%Inh [5]: 0%
%Inh [6]: 0%
%Inh [7]: 0%
%Inh [8]: 0%
%Inh [9]: 34%
%Inh [10]: 0%

COc1cccc(C2=C(N(C)c3ccccc3)C(=O)NC2=O)c1 [SB-334865]
%Inh [1]: 9%
%Inh [2]: 0%
%Inh [3]: 0%
%Inh [4]: 0%
%Inh [5]: 30%
%Inh [6]: 43%
%Inh [7]: 27%
%Inh [8]: 0%
%Inh [9]: 0%
%Inh [10]: 3%

COc1ccc(CNC(=O)NC2CCN(c3ccnc(Nc4ccc(F)cc4)n3)C2)cc1 (centres unmarked) [GSK1379706]
%Inh [1]: 38%
%Inh [2]: 0%
%Inh [3]: 17%
%Inh [4]: 26%
%Inh [5]: 19%
%Inh [6]: 2%
%Inh [7]: 0%
%Inh [8]: 0%
%Inh [9]: 22%
%Inh [10]: 3%

CCC(=O)c1c(-c2ccccc2)c2cc(Cl)ccc2c(=O)n1Cc1cc(C(=O)NC2CC2)n(C)n1
%Inh [1]: 6%
%Inh [2]: 0%
%Inh [3]: 2%
%Inh [4]: 15%
%Inh [5]: 0%
%Inh [6]: 4%
%Inh [7]: 0%
%Inh [8]: 0%
%Inh [9]: 3%
%Inh [10]: 0%

COC(=O)c1c(-c2ccccc2)c2cc(C)ccc2c(=O)n1Cc1ccccc1
%Inh [1]: 0%
%Inh [2]: 0%
%Inh [3]: 0%
%Inh [4]: 6%
%Inh [5]: 0%
%Inh [6]: 0%
%Inh [7]: 0%
%Inh [8]: 0%
%Inh [9]: 0%
%Inh [10]: 0%

Cc1ccc(-c2ccc3c(ccc4sc5c(c43)NC[C@@H](C)N=C5N(C)C)n2)cn1
%Inh [1]: 0%
%Inh [2]: 20%
%Inh [3]: 0%
%Inh [4]: 0%
%Inh [5]: 2%
%Inh [6]: 4%
%Inh [7]: 0%
%Inh [8]: 0%
%Inh [9]: 0%
%Inh [10]: 0%

CCCC(=O)Nc1n[nH]c2ncc(-c3cccc4ccccc34)cc12 [SB-642057]
%Inh [1]: 28%
%Inh [2]: 22%
%Inh [3]: 20%
%Inh [4]: 30%
%Inh [5]: 34%
%Inh [6]: 0%
%Inh [7]: 1%
%Inh [8]: 0%
%Inh [9]: 0%
%Inh [10]: 56%

COc1ccc(-c2cc3c(C)nc(N)nc3n([C@H]3CC[C@H](OCCO)CC3)c2=O)cn1
%Inh [1]: 0%
%Inh [2]: 5%
%Inh [3]: 5%
%Inh [4]: 0%
%Inh [5]: 0%
%Inh [6]: 11%
%Inh [7]: 0%
%Inh [8]: 0%
%Inh [9]: 34%
%Inh [10]: 0%

O=C(NCc1cccs1)c1cc(C(=O)c2c(Cl)cccc2Cl)c[nH]1 [GW823670]
%Inh [1]: 0%
%Inh [2]: 15%
%Inh [3]: 0%
%Inh [4]: 0%
%Inh [5]: 5%
%Inh [6]: 0%
%Inh [7]: 0%
%Inh [8]: 0%
%Inh [9]: 14%
%Inh [10]: 0%

Nc1nccc2scc(-c3ccc4c(c3)CCN4C(=O)Cc3ccccc3)c12 [GSK2576924]
%Inh [1]: 0%
%Inh [2]: 3%
%Inh [3]: 0%
%Inh [4]: 7%
%Inh [5]: 15%
%Inh [6]: 8%
%Inh [7]: 16%
%Inh [8]: 0%
%Inh [9]: 57%
%Inh [10]: 0%

O=C(Nc1n[nH]c2nc(-c3ccccc3)c(Br)cc12)C1CC1 [SB-708998]
%Inh [1]: 4%
%Inh [2]: 0%
%Inh [3]: 0%
%Inh [4]: 0%
%Inh [5]: 0%
%Inh [6]: 0%
%Inh [7]: 0%
%Inh [8]: 0%
%Inh [9]: 0%
%Inh [10]: 0%

COc1cc2ncn(-c3cc(OCc4ccc(S(C)(=O)=O)cc4)c(C(N)=O)s3)c2cc1OC [GW869979]
%Inh [1]: 0%
%Inh [2]: 0%
%Inh [3]: 0%
%Inh [4]: 0%
%Inh [5]: 37%
%Inh [6]: 0%
%Inh [7]: 14%
%Inh [8]: 31%
%Inh [9]: 0%
%Inh [10]: 0%

CN1C(=O)C(Nc2cc(Cl)c(O)c(Cl)c2)=C(c2ccc(Cl)cc2)C1=O [SB-404321]
%Inh [1]: 0%
%Inh [2]: 0%
%Inh [3]: 0%
%Inh [4]: 0%
%Inh [5]: 14%
%Inh [6]: 0%
%Inh [7]: 0%
%Inh [8]: 0%
%Inh [9]: 9%
%Inh [10]: 0%

CC(C)(C)c1ccc(C(=O)Nc2cn3cc(-c4ccccc4)ccc3n2)cc1
%Inh [1]: 0%
%Inh [2]: 14%
%Inh [3]: 0%
%Inh [4]: 0%
%Inh [5]: 1%
%Inh [6]: 0%
%Inh [7]: 11%
%Inh [8]: 0%
%Inh [9]: 0%
%Inh [10]: 0%

COc1cc2nccc(Nc3cccc(Oc4ccccc4)c3)c2cc1OC.Cl [GW284543]
%Inh [1]: 19%
%Inh [2]: 0%
%Inh [3]: 8%
%Inh [4]: 19%
%Inh [5]: 1%
%Inh [6]: 0%
%Inh [7]: 11%
%Inh [8]: 0%
%Inh [9]: 0%
%Inh [10]: 0%

CCCNC(=O)Nc1ccc(Oc2ncnc3ccn(C)c23)cc1
%Inh [1]: 15%
%Inh [2]: 0%
%Inh [3]: 5%
%Inh [4]: 9%
%Inh [5]: 13%
%Inh [6]: 0%
%Inh [7]: 0%
%Inh [8]: 6%
%Inh [9]: 3%
%Inh [10]: 7%

Nc1n[nH]c2ncc(-c3ccccc3)cc12 [SB-517081]
%Inh [1]: 11%
%Inh [2]: 0%
%Inh [3]: 0%
%Inh [4]: 0%
%Inh [5]: 24%
%Inh [6]: 0%
%Inh [7]: 5%
%Inh [8]: 0%
%Inh [9]: 0%
%Inh [10]: 0%

Cc1ccc(Oc2ccc(Nc3ncnc4cc[nH]c34)cc2C)cn1
%Inh [1]: 15%
%Inh [2]: 0%
%Inh [3]: 9%
%Inh [4]: 5%
%Inh [5]: 0%
%Inh [6]: 0%
%Inh [7]: 7%
%Inh [8]: 0%
%Inh [9]: 19%
%Inh [10]: 0%

CCC(=O)c1c(-c2ccccc2)c2cc(Cl)ccc2c(=O)n1Cc1cc(S(C)(=O)=O)n(CCC(C)(C)O)n1
%Inh [1]: 18%
%Inh [2]: 19%
%Inh [3]: 18%
%Inh [4]: 28%
%Inh [5]: 0%
%Inh [6]: 9%
%Inh [7]: 13%
%Inh [8]: 23%
%Inh [9]: 14%
%Inh [10]: 0%

Cl.c1ccc(Cn2cnc3cc(Nc4ncnc5ccccc45)ccc32)cc1 [GW272142]
%Inh [1]: 32%
%Inh [2]: 0%
%Inh [3]: 9%
%Inh [4]: 31%
%Inh [5]: 26%
%Inh [6]: 0%
%Inh [7]: 13%
%Inh [8]: 0%
%Inh [9]: 8%
%Inh [10]: 0%

Cc1nnc(-c2ccc(C)c(-c3ccc(C(=O)O)cc3)c2)o1 [GW608005]
%Inh [1]: 3%
%Inh [2]: 0%
%Inh [3]: 7%
%Inh [4]: 0%
%Inh [5]: 1%
%Inh [6]: 0%
%Inh [7]: 0%
%Inh [8]: 0%
%Inh [9]: 0%
%Inh [10]: 0%

Nc1n[nH]c2nnc(-c3ccccc3)c(-c3ccccc3)c12 [GW554060]
%Inh [1]: 17%
%Inh [2]: 0%
%Inh [3]: 13%
%Inh [4]: 11%
%Inh [5]: 71%
%Inh [6]: 0%
%Inh [7]: 0%
%Inh [8]: 0%
%Inh [9]: 0%
%Inh [10]: 0%

Cc1nc(N(C)[C@H]2CN(C(=O)CC#N)CC[C@H]2C)c2cc[nH]c2n1
%Inh [1]: 12%
%Inh [2]: 6%
%Inh [3]: 7%
%Inh [4]: 4%
%Inh [5]: 15%
%Inh [6]: 0%
%Inh [7]: 0%
%Inh [8]: 0%
%Inh [9]: 0%
%Inh [10]: 0%

O=C(Nc1ccc2c(c1)OCO2)NC1CCN(c2ccnc(NCc3ccc(F)cc3)n2)CC1 [GSK1379859]
%Inh [1]: 22%
%Inh [2]: 0%
%Inh [3]: 0%
%Inh [4]: 25%
%Inh [5]: 0%
%Inh [6]: 0%
%Inh [7]: 6%
%Inh [8]: 0%
%Inh [9]: 53%
%Inh [10]: 0%

Cn1c(=O)c(F)c(Nc2ccc(I)cc2F)c2c(=O)n(OC[C@H](O)CO)cnc21
%Inh [1]: 34%
%Inh [2]: 22%
%Inh [3]: 24%
%Inh [4]: 33%
%Inh [5]: 0%
%Inh [6]: 14%
%Inh [7]: 15%
%Inh [8]: 13%
%Inh [9]: 0%
%Inh [10]: 0%

Fc1cccc(CSc2nnc(-c3ccc4c(c3)CCO4)o2)c1
%Inh [1]: 20%
%Inh [2]: 0%
%Inh [3]: 9%
%Inh [4]: 6%
%Inh [5]: 0%
%Inh [6]: 0%
%Inh [7]: 0%
%Inh [8]: 17%
%Inh [9]: 0%
%Inh [10]: 8%

Cc1nnc(-c2ccc3ncn(-c4ccc(S(C)=O)cc4)c3c2)o1 (centres unmarked)
%Inh [1]: 0%
%Inh [2]: 0%
%Inh [3]: 0%
%Inh [4]: 0%
%Inh [5]: 0%
%Inh [6]: 0%
%Inh [7]: 10%
%Inh [8]: 0%
%Inh [9]: 0%
%Inh [10]: 0%

CCc1nc(-c2cccc(C)c2)c(-c2ccncc2)s1
%Inh [1]: 0%
%Inh [2]: 0%
%Inh [3]: 0%
%Inh [4]: 0%
%Inh [5]: 0%
%Inh [6]: 0%
%Inh [7]: 3%
%Inh [8]: 0%
%Inh [9]: 0%
%Inh [10]: 0%

COc1cc(OC)cc(-c2cc3cnc(N)nc3nc2NC(=O)NC(C)(C)C)c1
%Inh [1]: 23%
%Inh [2]: 0%
%Inh [3]: 16%
%Inh [4]: 29%
%Inh [5]: 0%
%Inh [6]: 2%
%Inh [7]: 0%
%Inh [8]: 0%
%Inh [9]: 0%
%Inh [10]: 0%

COc1cc(Nc2nccc(N3CCC(NC(=O)C4COc5ccccc5O4)C3)n2)cc(OC)c1OC (centres unmarked) [GSK1379761]
%Inh [1]: 26%
%Inh [2]: 0%
%Inh [3]: 20%
%Inh [4]: 14%
%Inh [5]: 0%
%Inh [6]: 0%
%Inh [7]: 4%
%Inh [8]: 0%
%Inh [9]: 7%
%Inh [10]: 0%

Cc1cccc(-c2nc(Nc3ccc4c(cnn4C)c3)c3ccccc3n2)n1 [GW876731]
%Inh [1]: 0%
%Inh [2]: 0%
%Inh [3]: 2%
%Inh [4]: 0%
%Inh [5]: 0%
%Inh [6]: 0%
%Inh [7]: 6%
%Inh [8]: 0%
%Inh [9]: 10%
%Inh [10]: 6%

Nc1nc(-c2ccccc2F)c(-c2ccnc3ccccc23)s1 [GW560459]
%Inh [1]: 10%
%Inh [2]: 0%
%Inh [3]: 10%
%Inh [4]: 4%
%Inh [5]: 0%
%Inh [6]: 0%
%Inh [7]: 8%
%Inh [8]: 0%
%Inh [9]: 0%
%Inh [10]: 0%
